From publication PMC7862700, “An all-to-all approach to the identification of sequence-specific readers for epigenetic DNA modifications on cytosine”

Legend:
Assay in all cases: DAPPL (digital affinity profiling via proximity ligation, sequencing); 10 mM Tris-HCl pH 7.5, 50 mM NaCl, 1 mM DTT, 4% glycerol, room temperature, 30 min; GST-TFs on glutathione beads, 16-mer random dsDNA library, 0.1% formaldehyde crosslink after washing; high values mean tight binding
FLI1 = target: T1, FLI1 (Homo sapiens, UniProt Q01543 1-452); conditions: protein: recombinant; tags: N-terminal GST; dsDNA, one strand shown
T1 sequence: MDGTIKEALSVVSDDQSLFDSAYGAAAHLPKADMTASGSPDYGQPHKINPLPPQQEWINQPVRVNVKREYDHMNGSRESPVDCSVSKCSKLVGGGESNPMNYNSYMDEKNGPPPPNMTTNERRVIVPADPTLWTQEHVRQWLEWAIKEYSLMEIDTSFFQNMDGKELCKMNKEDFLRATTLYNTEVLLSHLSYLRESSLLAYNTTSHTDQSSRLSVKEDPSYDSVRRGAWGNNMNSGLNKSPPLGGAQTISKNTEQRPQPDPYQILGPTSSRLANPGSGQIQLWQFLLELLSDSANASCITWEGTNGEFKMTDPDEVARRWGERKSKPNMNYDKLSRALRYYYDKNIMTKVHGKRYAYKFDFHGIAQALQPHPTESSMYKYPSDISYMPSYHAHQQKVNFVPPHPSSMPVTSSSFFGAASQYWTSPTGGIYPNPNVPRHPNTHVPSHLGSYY
Outline: (§1)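 Human transcription factors fused to GST were expressed in yeast, captured on glutathione beads, given DNA barcodes and pooled with a GST-only negative control. Pools were incubated with 200 nmole of a 16-mer random double-stranded DNA library in Tris/NaCl/DTT/glycerol buffer at room temperature for 30 min. They were then washed, crosslinked with 0.1% formaldehyde, proximity-ligated (BsaI/T4 ligase, 1 h, 37 °C), PCR-amplified and sequenced on an Illumina NextSeq500. Binding signal is each 6-mer's read frequency for a factor divided by its frequency for the GST control.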

ELK1 = target: T2, ELK1 (Homo sapiens, UniProt P19419 1-428); conditions: protein: recombinant; tags: N-terminal GST; dsDNA, one strand shown
T2 sequence: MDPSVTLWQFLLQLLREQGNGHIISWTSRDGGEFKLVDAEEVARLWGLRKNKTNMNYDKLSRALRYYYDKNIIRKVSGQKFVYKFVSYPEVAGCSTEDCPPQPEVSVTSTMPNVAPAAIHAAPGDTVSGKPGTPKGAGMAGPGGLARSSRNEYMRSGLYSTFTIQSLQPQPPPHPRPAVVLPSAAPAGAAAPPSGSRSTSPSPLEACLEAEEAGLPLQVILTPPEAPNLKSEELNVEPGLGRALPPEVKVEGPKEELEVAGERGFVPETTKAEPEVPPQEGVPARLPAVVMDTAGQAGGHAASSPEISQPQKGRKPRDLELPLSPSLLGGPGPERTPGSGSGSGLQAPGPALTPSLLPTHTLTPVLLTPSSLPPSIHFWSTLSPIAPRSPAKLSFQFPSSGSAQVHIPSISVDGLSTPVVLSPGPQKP
Outline: as §1

GABPA = target: T3, GABPA (Homo sapiens, UniProt Q06546 1-454); conditions: protein: recombinant; tags: N-terminal GST; dsDNA, one strand shown
T3 sequence: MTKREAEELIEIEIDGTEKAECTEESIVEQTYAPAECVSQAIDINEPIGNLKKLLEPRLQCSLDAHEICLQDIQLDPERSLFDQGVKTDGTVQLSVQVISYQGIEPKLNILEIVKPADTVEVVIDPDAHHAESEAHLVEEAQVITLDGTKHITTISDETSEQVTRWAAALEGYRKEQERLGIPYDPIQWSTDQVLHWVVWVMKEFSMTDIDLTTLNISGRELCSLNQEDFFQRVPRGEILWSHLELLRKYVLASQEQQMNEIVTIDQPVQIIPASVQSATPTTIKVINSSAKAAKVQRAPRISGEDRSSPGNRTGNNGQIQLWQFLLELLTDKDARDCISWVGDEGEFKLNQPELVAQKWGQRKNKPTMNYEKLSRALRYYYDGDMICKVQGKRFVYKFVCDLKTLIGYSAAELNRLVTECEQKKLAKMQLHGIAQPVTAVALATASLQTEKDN
Outline: as §1

ERG = target: T4, ERG (Homo sapiens, UniProt P11308 1-479); conditions: protein: recombinant; tags: N-terminal GST; dsDNA, one strand shown
T4 sequence: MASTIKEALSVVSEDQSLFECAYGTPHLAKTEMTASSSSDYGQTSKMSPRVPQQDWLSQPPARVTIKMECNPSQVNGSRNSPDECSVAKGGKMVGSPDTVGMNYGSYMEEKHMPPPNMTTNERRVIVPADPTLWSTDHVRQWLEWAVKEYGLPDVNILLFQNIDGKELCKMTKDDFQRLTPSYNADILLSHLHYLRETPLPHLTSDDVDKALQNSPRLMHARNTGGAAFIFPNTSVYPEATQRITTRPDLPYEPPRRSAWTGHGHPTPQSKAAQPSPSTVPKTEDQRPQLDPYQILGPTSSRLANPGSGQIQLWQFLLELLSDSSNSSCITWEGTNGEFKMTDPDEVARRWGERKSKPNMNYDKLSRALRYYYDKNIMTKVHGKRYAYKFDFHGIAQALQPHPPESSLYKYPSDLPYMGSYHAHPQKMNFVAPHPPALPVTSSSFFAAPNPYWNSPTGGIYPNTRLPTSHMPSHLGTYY
Outline: as §1

ELF1 = ELF1 (Homo sapiens, UniProt P32519 1-619); conditions: protein: recombinant; tags: N-terminal GST; dsDNA, one strand shown
Outline: as §1

EHF = target: T5, EHF (Homo sapiens, UniProt Q9NZC4 1-300); conditions: protein: recombinant; tags: N-terminal GST; dsDNA, one strand shown
T5 sequence: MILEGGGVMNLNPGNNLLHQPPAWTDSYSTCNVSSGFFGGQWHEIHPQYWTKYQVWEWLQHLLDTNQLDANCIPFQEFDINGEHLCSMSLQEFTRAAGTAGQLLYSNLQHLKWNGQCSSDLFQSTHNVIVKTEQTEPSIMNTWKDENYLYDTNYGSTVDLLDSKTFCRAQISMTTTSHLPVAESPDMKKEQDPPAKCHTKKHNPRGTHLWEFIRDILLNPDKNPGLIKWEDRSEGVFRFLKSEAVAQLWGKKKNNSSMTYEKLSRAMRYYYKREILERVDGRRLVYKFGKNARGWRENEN
Outline: as §1

SPI1 = SPI1 (Homo sapiens, UniProt P17947 1-270); conditions: protein: recombinant; tags: N-terminal GST; dsDNA, one strand shown
Outline: as §1

SPIB = SPIB (Homo sapiens, UniProt Q01892 1-262); conditions: protein: recombinant; tags: N-terminal GST; dsDNA, one strand shown
Outline: as §1

ELK3 = target: T6, ELK3 (Homo sapiens, UniProt P41970 1-407); conditions: protein: recombinant; tags: N-terminal GST; dsDNA, one strand shown
T6 sequence: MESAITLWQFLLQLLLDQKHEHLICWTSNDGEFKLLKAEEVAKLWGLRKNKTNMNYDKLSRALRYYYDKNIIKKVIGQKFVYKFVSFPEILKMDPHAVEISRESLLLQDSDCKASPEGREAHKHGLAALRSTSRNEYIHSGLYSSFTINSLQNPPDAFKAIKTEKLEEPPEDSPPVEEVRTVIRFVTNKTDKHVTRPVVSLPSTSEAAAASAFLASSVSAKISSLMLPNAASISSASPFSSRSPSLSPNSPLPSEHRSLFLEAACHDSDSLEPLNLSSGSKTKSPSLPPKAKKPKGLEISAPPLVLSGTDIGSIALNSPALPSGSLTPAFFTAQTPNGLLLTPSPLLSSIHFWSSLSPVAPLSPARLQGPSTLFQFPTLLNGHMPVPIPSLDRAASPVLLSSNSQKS
Outline: as §1

FEV = target: T7, FEV (Homo sapiens, UniProt Q99581 1-238); conditions: protein: recombinant; tags: N-terminal GST; dsDNA, one strand shown
T7 sequence: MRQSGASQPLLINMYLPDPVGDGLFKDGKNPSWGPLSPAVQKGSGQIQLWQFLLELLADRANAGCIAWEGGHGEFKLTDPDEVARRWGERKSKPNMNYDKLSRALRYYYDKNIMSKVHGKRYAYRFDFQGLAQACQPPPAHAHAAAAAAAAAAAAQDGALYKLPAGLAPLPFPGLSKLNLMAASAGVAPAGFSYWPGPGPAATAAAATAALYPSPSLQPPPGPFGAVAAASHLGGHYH
Outline: as §1

ETV5 = ETV5 (Homo sapiens, UniProt P41161 1-510); conditions: protein: recombinant; tags: N-terminal GST; dsDNA, one strand shown
Outline: as §1

HSF1 = HSF1 (Homo sapiens, UniProt Q00613 1-529); conditions: protein: recombinant; tags: N-terminal GST; chain copies: 3; dsDNA, one strand shown
Outline: as §1

SPIC = target: T8, SPIC (Homo sapiens, UniProt Q8N5J4 1-248); conditions: protein: recombinant; tags: N-terminal GST; dsDNA, one strand shown
T8 sequence: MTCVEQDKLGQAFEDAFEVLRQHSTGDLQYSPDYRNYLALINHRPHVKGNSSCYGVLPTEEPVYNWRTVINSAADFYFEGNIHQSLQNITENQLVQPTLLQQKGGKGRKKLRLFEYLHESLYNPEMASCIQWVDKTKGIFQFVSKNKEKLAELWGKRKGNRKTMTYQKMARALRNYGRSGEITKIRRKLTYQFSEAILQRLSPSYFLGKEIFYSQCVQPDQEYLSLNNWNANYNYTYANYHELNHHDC
Outline: as §1

ELF4 = ELF4 (Homo sapiens, UniProt Q99607 1-663); conditions: protein: recombinant; tags: N-terminal GST; dsDNA, one strand shown
Outline: as §1

ELK4 = target: T9, ELK4 (Homo sapiens, UniProt P28324-2 1-405); conditions: protein: recombinant; tags: N-terminal GST; dsDNA, one strand shown
T9 sequence: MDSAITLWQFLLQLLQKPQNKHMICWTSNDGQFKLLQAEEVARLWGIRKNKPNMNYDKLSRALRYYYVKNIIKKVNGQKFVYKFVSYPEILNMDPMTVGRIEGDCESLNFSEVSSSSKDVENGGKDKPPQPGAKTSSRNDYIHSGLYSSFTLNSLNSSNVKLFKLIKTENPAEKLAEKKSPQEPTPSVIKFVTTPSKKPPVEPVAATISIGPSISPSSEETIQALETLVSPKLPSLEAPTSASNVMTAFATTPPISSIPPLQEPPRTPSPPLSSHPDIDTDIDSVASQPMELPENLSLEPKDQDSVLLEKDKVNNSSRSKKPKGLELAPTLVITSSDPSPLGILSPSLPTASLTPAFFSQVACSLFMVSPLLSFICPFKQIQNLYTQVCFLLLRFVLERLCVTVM
Outline: as §1

ETV2 = target: T10, ETV2 (Homo sapiens, UniProt O00321 1-342); conditions: protein: recombinant; tags: N-terminal GST; dsDNA, one strand shown
T10 sequence: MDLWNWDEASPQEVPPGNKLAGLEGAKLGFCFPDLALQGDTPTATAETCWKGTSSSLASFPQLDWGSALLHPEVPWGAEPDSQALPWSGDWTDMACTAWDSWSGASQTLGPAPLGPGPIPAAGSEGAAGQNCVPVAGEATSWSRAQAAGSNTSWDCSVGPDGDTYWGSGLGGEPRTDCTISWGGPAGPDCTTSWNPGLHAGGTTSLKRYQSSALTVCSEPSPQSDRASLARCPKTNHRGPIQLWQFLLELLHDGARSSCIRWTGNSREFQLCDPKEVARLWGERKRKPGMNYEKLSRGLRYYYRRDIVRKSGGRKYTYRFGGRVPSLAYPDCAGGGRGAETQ
Outline: as §1

ELF3 = target: T11, ELF3 (Homo sapiens, UniProt P78545 1-371); conditions: protein: recombinant; tags: N-terminal GST; dsDNA, one strand shown
T11 sequence: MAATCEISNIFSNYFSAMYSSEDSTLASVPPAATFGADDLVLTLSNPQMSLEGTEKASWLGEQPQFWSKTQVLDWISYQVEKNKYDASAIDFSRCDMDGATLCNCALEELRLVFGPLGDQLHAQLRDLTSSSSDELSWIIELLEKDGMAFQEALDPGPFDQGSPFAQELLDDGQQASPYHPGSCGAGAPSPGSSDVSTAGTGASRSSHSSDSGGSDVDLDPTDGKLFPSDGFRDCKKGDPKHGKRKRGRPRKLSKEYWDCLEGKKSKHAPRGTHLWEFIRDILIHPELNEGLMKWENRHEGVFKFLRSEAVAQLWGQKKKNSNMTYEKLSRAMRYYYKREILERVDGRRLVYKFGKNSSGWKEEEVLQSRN
Outline: as §1

CRX = CRX (Homo sapiens, UniProt O43186 1-299); conditions: protein: recombinant; tags: N-terminal GST; dsDNA, one strand shown
Outline: as §1

ETV1 = ETV1 (Homo sapiens, UniProt P50549 1-477); conditions: protein: recombinant; tags: N-terminal GST; dsDNA, one strand shown
Outline: as §1

Sequence of ETV5 (P41161 whole entry): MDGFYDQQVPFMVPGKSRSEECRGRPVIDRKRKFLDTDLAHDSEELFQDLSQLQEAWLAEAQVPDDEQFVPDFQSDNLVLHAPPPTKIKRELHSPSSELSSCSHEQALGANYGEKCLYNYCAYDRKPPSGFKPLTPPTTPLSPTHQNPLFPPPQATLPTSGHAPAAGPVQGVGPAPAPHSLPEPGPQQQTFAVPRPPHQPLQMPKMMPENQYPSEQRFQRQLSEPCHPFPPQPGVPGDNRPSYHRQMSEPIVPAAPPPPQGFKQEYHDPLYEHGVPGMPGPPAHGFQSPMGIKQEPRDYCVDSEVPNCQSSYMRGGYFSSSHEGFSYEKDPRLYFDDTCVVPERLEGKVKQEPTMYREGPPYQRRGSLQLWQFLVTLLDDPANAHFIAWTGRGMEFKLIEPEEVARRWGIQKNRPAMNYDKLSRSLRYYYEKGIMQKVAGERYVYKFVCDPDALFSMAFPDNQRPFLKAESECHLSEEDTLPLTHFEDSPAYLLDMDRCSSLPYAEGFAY
Sequence of ETV1 (P50549 whole entry): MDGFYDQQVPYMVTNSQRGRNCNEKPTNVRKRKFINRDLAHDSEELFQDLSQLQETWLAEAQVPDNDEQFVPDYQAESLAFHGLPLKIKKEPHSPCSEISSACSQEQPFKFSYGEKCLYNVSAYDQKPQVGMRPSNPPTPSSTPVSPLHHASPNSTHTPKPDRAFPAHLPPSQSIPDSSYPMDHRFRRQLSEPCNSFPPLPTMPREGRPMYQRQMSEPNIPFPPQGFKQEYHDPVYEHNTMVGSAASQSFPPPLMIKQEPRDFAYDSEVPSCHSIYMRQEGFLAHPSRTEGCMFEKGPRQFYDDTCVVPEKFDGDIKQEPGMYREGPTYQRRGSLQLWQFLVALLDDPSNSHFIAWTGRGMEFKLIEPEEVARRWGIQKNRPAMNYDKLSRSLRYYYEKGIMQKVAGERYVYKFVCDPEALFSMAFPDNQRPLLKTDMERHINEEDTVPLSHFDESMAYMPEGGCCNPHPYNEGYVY
Sequence of CRX (O43186 whole entry): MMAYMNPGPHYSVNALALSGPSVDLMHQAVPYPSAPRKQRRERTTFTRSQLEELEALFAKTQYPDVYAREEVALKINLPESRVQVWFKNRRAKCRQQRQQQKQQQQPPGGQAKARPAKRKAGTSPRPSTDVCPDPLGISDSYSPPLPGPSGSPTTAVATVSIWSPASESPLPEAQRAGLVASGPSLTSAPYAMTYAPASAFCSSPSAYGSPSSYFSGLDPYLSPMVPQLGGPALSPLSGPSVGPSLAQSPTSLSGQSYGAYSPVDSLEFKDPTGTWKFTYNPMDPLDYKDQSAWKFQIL
Sequence of ELF1 (P32519 whole entry): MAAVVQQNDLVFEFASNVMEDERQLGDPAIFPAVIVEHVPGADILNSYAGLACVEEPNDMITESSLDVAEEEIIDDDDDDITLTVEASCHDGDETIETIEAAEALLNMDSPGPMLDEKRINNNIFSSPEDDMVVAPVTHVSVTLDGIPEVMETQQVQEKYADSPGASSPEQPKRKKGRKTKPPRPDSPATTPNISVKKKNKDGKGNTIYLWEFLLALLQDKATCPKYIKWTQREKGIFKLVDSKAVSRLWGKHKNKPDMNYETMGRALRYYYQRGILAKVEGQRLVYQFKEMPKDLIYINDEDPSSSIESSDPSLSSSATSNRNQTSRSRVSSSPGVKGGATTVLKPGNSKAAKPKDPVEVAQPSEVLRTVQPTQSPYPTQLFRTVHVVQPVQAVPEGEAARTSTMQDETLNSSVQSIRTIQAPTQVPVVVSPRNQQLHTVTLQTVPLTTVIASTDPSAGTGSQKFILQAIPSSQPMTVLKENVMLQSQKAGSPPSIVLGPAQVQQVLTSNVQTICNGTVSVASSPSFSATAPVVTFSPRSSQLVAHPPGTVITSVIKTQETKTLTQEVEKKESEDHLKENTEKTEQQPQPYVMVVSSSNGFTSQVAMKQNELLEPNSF
Sequence of SPIB (Q01892 whole entry): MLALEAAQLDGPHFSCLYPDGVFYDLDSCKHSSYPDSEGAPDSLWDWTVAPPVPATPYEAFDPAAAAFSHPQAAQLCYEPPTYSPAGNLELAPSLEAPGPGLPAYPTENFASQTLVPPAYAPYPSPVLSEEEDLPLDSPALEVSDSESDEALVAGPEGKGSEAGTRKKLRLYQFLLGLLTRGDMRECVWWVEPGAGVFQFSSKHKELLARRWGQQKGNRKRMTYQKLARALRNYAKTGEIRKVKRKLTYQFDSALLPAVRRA
Sequence of ELF4 (Q99607 whole entry): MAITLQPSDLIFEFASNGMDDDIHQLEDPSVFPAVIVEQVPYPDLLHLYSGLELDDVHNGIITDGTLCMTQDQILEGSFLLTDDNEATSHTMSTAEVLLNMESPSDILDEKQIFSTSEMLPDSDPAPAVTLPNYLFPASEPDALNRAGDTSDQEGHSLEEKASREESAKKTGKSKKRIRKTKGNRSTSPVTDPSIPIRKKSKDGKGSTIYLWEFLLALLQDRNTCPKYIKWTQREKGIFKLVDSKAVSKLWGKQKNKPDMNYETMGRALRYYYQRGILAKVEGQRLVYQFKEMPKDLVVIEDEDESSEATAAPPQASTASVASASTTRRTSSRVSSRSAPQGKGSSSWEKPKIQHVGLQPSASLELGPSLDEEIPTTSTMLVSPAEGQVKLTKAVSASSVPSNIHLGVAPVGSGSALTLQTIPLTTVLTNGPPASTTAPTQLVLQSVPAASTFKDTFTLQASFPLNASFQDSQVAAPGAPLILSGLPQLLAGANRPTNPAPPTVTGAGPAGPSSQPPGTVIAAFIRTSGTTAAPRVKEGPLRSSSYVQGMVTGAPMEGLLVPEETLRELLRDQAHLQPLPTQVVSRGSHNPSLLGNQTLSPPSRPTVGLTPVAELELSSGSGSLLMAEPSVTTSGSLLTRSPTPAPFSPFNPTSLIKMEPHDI
Sequence of HSF1 (Q00613 whole entry): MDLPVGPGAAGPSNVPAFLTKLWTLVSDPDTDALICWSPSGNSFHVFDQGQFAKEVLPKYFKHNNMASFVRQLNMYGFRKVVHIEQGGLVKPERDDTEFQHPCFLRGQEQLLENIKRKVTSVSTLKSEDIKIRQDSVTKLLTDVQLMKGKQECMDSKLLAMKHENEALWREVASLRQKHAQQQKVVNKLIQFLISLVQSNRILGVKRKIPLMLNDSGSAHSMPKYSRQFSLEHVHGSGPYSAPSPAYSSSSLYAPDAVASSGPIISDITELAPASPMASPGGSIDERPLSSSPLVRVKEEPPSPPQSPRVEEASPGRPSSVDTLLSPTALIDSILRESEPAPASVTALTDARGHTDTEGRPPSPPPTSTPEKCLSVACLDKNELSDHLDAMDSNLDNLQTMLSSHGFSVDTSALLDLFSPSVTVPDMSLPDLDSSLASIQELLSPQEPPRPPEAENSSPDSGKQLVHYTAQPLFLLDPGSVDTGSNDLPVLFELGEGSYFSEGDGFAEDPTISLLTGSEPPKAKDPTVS

With TAAGTA the binding signal (FLI1) was 1.21 fold enrichment (6-mer frequency, TF over GST control), the binding signal (ELK1) was 1.26 fold enrichment (6-mer frequency, TF over GST control) and the binding signal (GABPA) was 1.28 fold enrichment (6-mer frequency, TF over GST control). The binding signal (ERG) was 1.22 fold enrichment (6-mer frequency, TF over GST control), the binding signal (ELF1) was 1.24 fold enrichment (6-mer frequency, TF over GST control) and the binding signal (EHF) was 1.19 fold enrichment (6-mer frequency, TF over GST control). For the same sequence, the binding signal (SPI1) was 1.16 fold enrichment (6-mer frequency, TF over GST control), the binding signal (SPIB) was 1.22 fold enrichment (6-mer frequency, TF over GST control) and the binding signal (ELK3) was 1.22 fold enrichment (6-mer frequency, TF over GST control). For the same sequence, the binding signal (FEV) was 1.16 fold enrichment (6-mer frequency, TF over GST control), the binding signal (ETV5) was 1.18 fold enrichment (6-mer frequency, TF over GST control) and the binding signal (HSF1) was 1.76 fold enrichment (6-mer frequency, TF over GST control). For the same sequence, the binding signal (SPIC) was 1.25 fold enrichment (6-mer frequency, TF over GST control), the binding signal (ELF4) was 1.24 fold enrichment (6-mer frequency, TF over GST control) and the binding signal (ELK4) was 1.18 fold enrichment (6-mer frequency, TF over GST control). The binding signal (ETV2) was 1.38 fold enrichment (6-mer frequency, TF over GST control), the binding signal (ELF3) was 1.36 fold enrichment (6-mer frequency, TF over GST control) and the binding signal (CRX) was 2.63 fold enrichment (6-mer frequency, TF over GST control). For the same sequence, the binding signal (ETV1) was 1.29 fold enrichment (6-mer frequency, TF over GST control).
